Tau fluor counter = counter-screen for tau fibril formation inhibitors | tau K18 P301L Alexa594 fluorescence, heparin fibrillization | Potency, µM (highest dose often 57.7 µM), inactives show at the highest dose activity change, negative = decrease | actives 0.93% (n = 280,000); further: potency means the concentration at half of the fitted maximal effect; nearly all actives have a fitted effect of over 55% in size
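Human tau K18 P301L (15 uM unlabeled, 0.24 uM Alexa 594-labeled) in 100 mM sodium acetate pH 7 with 20 uM heparin, 6 hr at 37 C. ThT 30 uM added, 1 hr ambient; Alexa 594 FP and total fluorescence read at 555/632 nm.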
Tau fibril FP = tau fibrillization inhibition (FP); P10636; K18 P301L tau heparin fibrillization, Alexa594 FP, 6 h; Potency, µM (titrated, usually from 57.7 µM), for inactives: at the top dose activity, negative = inhibition, most hits filed as inhibitors; actives 0.39% (n = 280,000); further: potency means the concentration at half of the fitted maximal effect; nearly all actives have a fitted effect of over 55% in size
Target sequence (P10636 561-689 P618L limits assumed): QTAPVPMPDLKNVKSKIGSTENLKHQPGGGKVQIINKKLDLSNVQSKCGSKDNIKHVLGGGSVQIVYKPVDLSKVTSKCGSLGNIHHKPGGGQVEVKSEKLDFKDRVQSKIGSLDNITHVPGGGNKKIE
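K18 P301L tau (15 uM unlabeled/0.24 uM Alexa 594-labeled, final) + compound + heparin 20 uM final; 100 mM NaOAc pH 7; 6 hr 37 C; ThT 30 uM final added, 1 hr RT; FP ex 555/em 632 nm.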
FBPA coupling cs = counter-screen for Giardia aldolase inhibitors: coupling enzyme system; coupling enzyme system counterscreen, AmpLite Red fluorescence; actives 0.67% (n = 290,000); activity change, negative = inhibition, % at 58.2 µM, hits read low; AID 2472; in the data active means activity change below about -30%
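Fluorescence at 525 nm excitation and 598 nm emission measured inhibition of the coupled detection system without aldolase. Compounds (at 57.5 uM final) were preincubated 10 min at room temperature with coupling enzyme reagent before a 20 min substrate/AmpLite Red step.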
Sfp PPTase inh = blocks B. subtilis Sfp PPTase activity. Q9F4F7. Biochemical Sfp PPTase activity, qHTS. Potency, µM, without a hit: largest response in the series, negative = inhibition, usual class: inhibitors. actives 3.5% (n = 310,000). AID 1490;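 further: the enzyme is Sfp with the accession as filed and its product quenches rhodamine fluorescence; potency means the concentration at half of the fitted maximal effect; 0% = enzyme reaction without inhibitor and -100% = no enzyme wells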
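Step 1, compound plus 15 nM Sfp-PPTase, 15 min, room temperature. Step 2, add rhodamine-CoA (5 uM) and BHQ-2-YbbR (12.5 uM). Step 3, read 525/598 nm fluorescence at 0 and 30 min.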
Tau fibril ThT = blocks human tau fibril formation measured by thioflavin T; P10636; recombinant tau K18 P301L, heparin-induced fibrillization, ThT fluorescence; Potency, µM (titrated, usually from 57.4 µM), for inactives: at the top dose activity, negative = inhibition, usual class: inhibitors; actives 2.1% (n = 270,000); AID 1460; further: potency means the concentration at half of the fitted maximal effect; nearly all actives have a fitted effect of over 55% in size
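Using a mix of unlabeled (15 uM) and Alexa 594-labeled (0.24 uM) tau K18 P301L, heparin-triggered fibrillization over 6 hr at 37 C was scored by ThT fluorescence.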
Starred values were filed as active, the others as inactive; [ ] = another dose, or the depositor's remark. This is a sample that favours compounds with a hit; in the whole collection about 5.2% have one here. Unless noted, the call rests on the fitted dose curve; in most records, active means well fitted curve in the direction sought with a large enough effect; inconclusive means small, poorly fitted or top-dose-only effect, or another doubt; inactive means no such curve, though single readings can be large; an effect the other way counts as inactive or inconclusive. Unless noted, on the % scale 0 is the no-effect control and ±100 the full control effect.

Screening C#CC(C)(CC)NC(=O)c1cc2c(n(-c3ccc(Cl)cc3)c1=O)CC(C)(C)CC2=O (stereo not drawn) returned Tau fluor counter -8%, Tau fibril FP 2% and Tau fibril ThT -4%.
Cc1ccc(Oc2c(C(N)=O)cc([N+](=O)[O-])cc2[N+](=O)[O-])cc1 was read as Tau fluor counter inconclusive, Tau fibril FP inconclusive, FBPA coupling cs 0, Sfp PPTase inh inconclusive and Tau fibril ThT 8.9µM*.
Cc1ccccc1C(=O)Nc1ccccc1-c1nnn(CC(=O)Nc2ccc3c(c2)OCCO3)n1 was read as Tau fluor counter inconclusive, Tau fibril FP inconclusive, FBPA coupling cs -1, Sfp PPTase inh 56µM* and Tau fibril ThT 12%.
O=C(NC(=S)Nc1ccc(N2CCOCC2)cc1)c1ccco1 was read as Tau fluor counter -11%, Tau fibril FP -1%, FBPA coupling cs -2, Sfp PPTase inh inconclusive and Tau fibril ThT inconclusive.
`O=C1C(c2ccc(F)cc2)N(CCc2ccccc2)C(=O)CN1C1CCCCCC1` (stereo not drawn) gave Tau fluor counter -2%, Tau fibril FP 1% and Tau fibril ThT -3%.
Screening c1ccc2c(c1)CN1CCCC1=N2 returned Tau fluor counter -4%, Tau fibril FP -5%, FBPA coupling cs 3, Sfp PPTase inh 6% and Tau fibril ThT 2%.
`O=[N+]([O-])c1cc(/C=N/O)ccc1Sc1ccccc1` gave Tau fluor counter inconclusive, Tau fibril FP -5%, FBPA coupling cs -17, Sfp PPTase inh 71µM* and Tau fibril ThT inconclusive.
`Cc1ccc(-n2nc(C)c3c(C(=O)O)cc(C)nc32)cc1` gave Tau fluor counter 7%, Tau fibril FP 0% and Tau fibril ThT 6%.
Clc1ccc(N=c2ssnc2Cl)cc1 was read as Tau fluor counter -22%, Tau fibril FP 18µM*, FBPA coupling cs 11, Sfp PPTase inh 4µM* and Tau fibril ThT 13µM*.
O=c1c(N2CCc3ccccc3C2)csc2ccccc12 was read as Tau fluor counter -21%, Tau fibril FP 0% and Tau fibril ThT 14µM*.
`CCC(=O)OC1(C)C(=O)C=C2C=C(CCCNC(=O)OC(C)(C)C)OC=C2C1=O` (stereo not drawn) gave Tau fluor counter -6%, Tau fibril FP 4%, FBPA coupling cs 0, Sfp PPTase inh -4% and Tau fibril ThT -2%.
For CCOC(=O)/C(C)=N/NC(C)=O the results were Tau fluor counter 0%, Tau fibril FP inconclusive, FBPA coupling cs 1, Sfp PPTase inh -2% and Tau fibril ThT 2%.
`Clc1cccc(-c2nn3c(Cn4cnc5ccccc54)nnc3s2)c1` gave Tau fluor counter -2%, Tau fibril FP 2%, FBPA coupling cs 1, Sfp PPTase inh 20µM* and Tau fibril ThT -4%.
Screening CC(C)(C)c1cc(CCC(=O)NCc2cccnc2)cc(C(C)(C)C)c1O returned Sfp PPTase inh 22µM*.
Screening COc1ccc(-c2csc(Nc3cc(C)ccn3)n2)cc1OC returned FBPA coupling cs -3 and Sfp PPTase inh -28%.
For CC(C)(C)c1ccc(C(=O)NC(=S)NCc2ccco2)cc1 the results were Sfp PPTase inh 6%.
Screening COc1ccc(-c2nc(SCC(=O)NC3CCCC3)c(-c3ccc(C)cc3)[nH]2)cc1OC returned Tau fluor counter 18µM*[quencher], Tau fibril FP inconclusive and Tau fibril ThT inconclusive.
N#CC(C#N)=NNc1ccc(S(=O)(=O)N2CCCCC2)cc1 was read as Tau fluor counter inconclusive, Tau fibril FP 8%, FBPA coupling cs 18, Sfp PPTase inh 15% and Tau fibril ThT 16µM*.
Screening Cc1cccc(NC(=O)C(C)OC(=O)c2ccccc2NS(=O)(=O)c2cc(C)c(C)c([N+](=O)[O-])c2)c1 (stereo not drawn) returned Tau fluor counter inconclusive, Tau fibril FP 7%, FBPA coupling cs 6, Sfp PPTase inh 19% and Tau fibril ThT -14%.
Screening CCc1nn(C)c(-c2n[nH]c(=S)n2N)c1Cl returned Tau fluor counter -1%, Tau fibril FP -4%, FBPA coupling cs 0, Sfp PPTase inh 45µM* and Tau fibril ThT -3%.
For CCOc1ccc(C(=S)NC2CCCCC2)cc1OCC the results were FBPA coupling cs 1 and Sfp PPTase inh 14µM*.
For O=C(CCS(=O)(=O)c1cc(Br)cc2c1N(C(=O)C1CC1)CC2)N1CCN(c2cccc(C(F)(F)F)c2)CC1 the results were Tau fluor counter -24%, Tau fibril FP 12% and Tau fibril ThT inconclusive.
CCOC(=O)c1c(NC(=O)Nc2ccc(Cl)cc2)sc(C)c1C was read as Tau fluor counter -23%, Tau fibril FP 3%, FBPA coupling cs -2, Sfp PPTase inh 14% and Tau fibril ThT -5%.
Cc1ccc([N+](=O)[O-])cc1S(=O)(=O)Nc1ccc(O)c(Sc2ncn[nH]2)c1 was read as Sfp PPTase inh 45µM*.
COc1ccc(N/C=C2\C(=O)CCc3c2oc2cc(Cl)c(O)c(Cl)c32)cc1 was read as Tau fluor counter inconclusive, Tau fibril FP 16%, FBPA coupling cs 6, Sfp PPTase inh -18% and Tau fibril ThT 2.5µM*.
`COc1cc(/C=C\c2ccc(OC)cc2OC)cc(OC)c1` gave Tau fluor counter inconclusive, Tau fibril FP 2%, FBPA coupling cs 0, Sfp PPTase inh 50µM* and Tau fibril ThT inconclusive.
For CCOc1ccc(NC(=O)Cn2c(=O)c(CNc3ccc(OC)cc3)cc3ccc(OC)cc32)cc1 the results were Tau fluor counter 20µM*[quencher], Tau fibril FP inconclusive and Tau fibril ThT inconclusive.
`CCOC(=O)C1=C(C)NC2=C(C(=O)c3ccccc32)C1c1ccc(O)cc1` (stereo not drawn) gave Tau fluor counter inconclusive, Tau fibril FP 11%, FBPA coupling cs 5, Sfp PPTase inh -3% and Tau fibril ThT 10µM*.
For CCN1CCN(c2cc(C)c3cc(NC(=O)Cc4ccc(OC)c(OC)c4)ccc3n2)CC1 the results were Tau fluor counter -15%, Tau fibril FP 0%, FBPA coupling cs 3, Sfp PPTase inh 20% and Tau fibril ThT inconclusive.
O=c1cnnc(Nc2ccc(Cl)c(C(F)(F)F)c2)[nH]1 was read as Tau fluor counter -6%, Tau fibril FP -4%, FBPA coupling cs 8, Sfp PPTase inh 10% and Tau fibril ThT -2%.

Assay outcomes (PubChem BioAssay)
